Source: PubChem BioAssay (NCATS)
Inconclusive results are not listed. The source made the active and inactive calls. Calls come from the whole dose curve; as a rule, active = well fitted curve in the direction sought with a large enough effect; inconclusive = small, poorly fitted or top-dose-only effect, or another doubt; inactive = no such curve, though single readings can be large; an effect the other way counts as inactive or inconclusive.

How the values were obtained:
[1] = target: Cellular tumor antigen p53 (Homo sapiens) (UniProt P04637); assay: Primary qHTS for small molecule compounds that upregulate eGFP-tagged delta133p53alpha (in N-terminal) cells. (AID 2060322); settings: NCI-H358 eGFP-delta133p53alpha fluorescence, 24 h; activation: hits give high values;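 note: 0% = DMSO vehicle and 100% = reference activator; nearly all actives have a fitted effect of over 75% in size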
In short: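 NCI-H358 cells pre-induced 24 h with 10 ng/ml doxycycline to express N-terminal eGFP-delta133p53alpha, then dosed 24 h at 37C without doxycycline; fixed, Hoechst-stained, GFP intensity by laser scanning cytometry, normalized to DMSO (0%) and 57.5 uM 5-azacytidine (100%).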

[2] = target: Aldehyde dehydrogenase, mitochondrial (Homo sapiens) (UniProt P05091); assay: qHTS for Inhibitors of the Aldehyde Dehydrogenase Family (ALDH2) Primary screen (AID 2061308); settings: ALDH2 enzyme inhibition qHTS, 1536-well; series mostly up to 56 µM;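 note: plate controls were vehicle for no effect and reference inhibitor for full effect; nearly all actives have a fitted effect of over 55% in size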
[3] = target: Retinaldehyde dehydrogenase 3 (Homo sapiens) (UniProt P47895); assay: qHTS for Inhibitors of the Aldehyde Dehydrogenase Family (ALDH1A3) Primary screen (AID 2061315); settings: ALDH inhibition qHTS; series mostly up to 56 µM;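 note: plate controls were DMSO vehicle for no effect and reference inhibitor for full effect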

Chain of Cellular tumor antigen p53 (Homo sapiens) (P04637 whole entry, looked up): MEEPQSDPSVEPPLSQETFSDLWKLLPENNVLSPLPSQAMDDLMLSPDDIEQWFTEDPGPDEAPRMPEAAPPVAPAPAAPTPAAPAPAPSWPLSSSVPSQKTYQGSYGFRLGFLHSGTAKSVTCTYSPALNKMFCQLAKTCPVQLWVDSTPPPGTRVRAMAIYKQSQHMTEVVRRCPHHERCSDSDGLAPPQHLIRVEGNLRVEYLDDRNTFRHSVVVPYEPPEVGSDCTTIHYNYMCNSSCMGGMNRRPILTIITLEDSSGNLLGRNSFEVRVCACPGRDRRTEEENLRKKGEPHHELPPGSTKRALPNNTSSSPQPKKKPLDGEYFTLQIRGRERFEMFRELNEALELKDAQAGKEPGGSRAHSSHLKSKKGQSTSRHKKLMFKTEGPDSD

CC12CCC3c4ccc(O)cc4CCC3C1CC(OC1OC(C(=O)O)C(O)C(O)C1O)C2O (stereo not given)
inactive: activation [1] -10.3% | Potency [2] | Potency [3]

C=C(C(=O)O)C1CC(O)C2(C)CCCC(=C)C2C1 (stereo not given)
inactive: activation [1] 3.82% | Potency [2] | Potency [3]

CC1OC(OC2C(C)OC(OC3C(OC(=O)C45CCC(C)(C)CC4C4=CCC6C7(C)CCC(OC8OC(C(=O)O)C(O)C(O)C8OC8OC(CO)C(O)C(OC9OC(C)C(O)C(O)C9O)C8O)C(C)(CO)C7CCC6(C)C4(C)CC5)OC(CO)C(O)C3O)C(O)C2O)C(O)C(O)C1O (stereo not given)
inactive: activation [1] 13.4% | activity change, negative = inhibition [2] -1.8% [at 11.2 µM] | activity change, negative = inhibition [3] -5.04% [at 11.2 µM]

C=C1C(=O)O[C@H](CCC)[C@H]1C(=O)O
inactive: activation [1] -1.67% | Potency [2] | Potency [3]

CC(=O)O[C@H]1C[C@@H]2[C@]3(CC[C@]4(C)[C@@H](C5(C)CCC(C(C)(C)O)O5)[C@@H](O)C[C@@]24C)C[C@@]32CC[C@H](O[C@@H]3OC[C@@H](O)[C@H](O)[C@H]3O)C(C)(C)[C@H]12 (stereo not given in full)
inactive: activation [1] -4.46% | Potency [2] | Potency [3]
